Test results as given in the supplement of paper PMC10849652.
Of roughly 7,900 targets only a part is listed; those with a hit were picked by preference. About 0.6% of all pairs of compound and target were hits.

Key:
Experiment in all cases: log2 fold change, soluble protein after heating vs DMSO (PISA); higher = thermal stabilisation; K562 cells, 10 uM, 30 min; active = over 0.2 and 3.5 SD of the protein, either way, in both replicates (recomputed)
[1] = compound: C1=CC=C(C=C1)[C@H](COC2=CC3=C(C=C2)NC(=O)N3)NC(=O)C4=CC=CN(C4=O)CC5=CC(=C(C=C5)F)F
Procedure, shortened: (§1)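 Values are thermal stability changes relative to control samples and are taken from duplicates. They are stated as log2 fold changes. Before quantification by TMTpro 16plex LC-MS/MS with equalised channel sums, K562 cells at 2×10^6 cells/mL were treated with 10 μM compound for 30 min, heated in aliquots for 3 min across 48°C-58°C, pooled, extracted in PBS with 0.5% NP-40 at 4°C, and centrifuged at 21,000xg for 90 min to give the soluble supernatant.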

[2] = compound: CC1=C(SC2=C1C(=N[C@H](C3=NN=C(N32)C)CC(=O)N)C4=CC=C(C=C4)Cl)C
Procedure, shortened: as §1

[3] = compound: CC1=C2C(=CC=C1)N=C(N(C2=O)C3=CC=CC=C3C)CN4C=NC5=C(N=CN=C54)N
Procedure, shortened: as §1

[4] = compound: Cc1sc2c(c1C)C(c1ccc(Cl)cc1)=N[C@@H](CC(=O)OC(C)(C)C)c1nnc(C)n1-2
Procedure, shortened: as §1

[5] = compound: c1ccc([C@@H]2C[C@H]2NC2CCNCC2)cc1
Procedure, shortened: as §1

Measured: log2 fold change

RAB3IL1 (UniProt Q8TBN0)
Sequence of UniProt Q8TBN0 (Q8TBN0 whole entry, looked up): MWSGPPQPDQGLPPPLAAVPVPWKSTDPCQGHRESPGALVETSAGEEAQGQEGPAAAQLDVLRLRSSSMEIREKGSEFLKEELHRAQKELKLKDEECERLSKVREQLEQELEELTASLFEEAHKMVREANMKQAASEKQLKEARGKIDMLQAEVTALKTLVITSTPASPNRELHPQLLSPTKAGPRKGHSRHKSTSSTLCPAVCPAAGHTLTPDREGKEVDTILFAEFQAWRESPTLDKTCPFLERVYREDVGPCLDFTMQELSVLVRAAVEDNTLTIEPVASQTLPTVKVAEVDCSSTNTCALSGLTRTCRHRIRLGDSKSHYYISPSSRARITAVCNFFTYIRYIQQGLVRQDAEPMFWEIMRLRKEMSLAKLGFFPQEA
inactive: [1] 0.018 | [2] -0.013 | [3] 0.078 | [4] -0.03 | [5] -0.076

RAD51 (UniProt Q06609)
inactive: [1] -0.006 | [2] 0.142 | [3] -0.037 | [4] 0 | [5] -0.053

RSRC1 (UniProt Q96IZ7)
inactive: [1] -0.002 | [2] -0.019 | [3] 0.079 | [4] -0.019 | [5] -0.03

RABGAP1L isoform 3 (UniProt Q5R372)
inactive: [1] 0.007 | [2] 0.024 | [3] 0.033 | [4] -0.015 | [5] -0.005

RPTOR (UniProt Q8N122)
inactive: [1] -0.022 | [2] -0.015 | [3] 0.095 | [4] -0.02 | [5] 0.032

RSRC2 (UniProt Q7L4I2)
inactive: [1] 0.034 | [2] 0 | [3] -0.045 | [4] 0.022 | [5] 0.085

SENP6 (UniProt Q9GZR1)
inactive: [1] 0.023 | [2] 0.014 | [3] 0.048 | [4] 0.022 | [5] 0.056

RPS2 (UniProt P15880)
inactive: [1] 0.123 | [2] -0.222 | [3] -0.222 | [4] 0.113 | [5] 0

SEC16A isoform 5 (UniProt O15027)
Sequence of UniProt O15027 (O15027 whole entry, looked up): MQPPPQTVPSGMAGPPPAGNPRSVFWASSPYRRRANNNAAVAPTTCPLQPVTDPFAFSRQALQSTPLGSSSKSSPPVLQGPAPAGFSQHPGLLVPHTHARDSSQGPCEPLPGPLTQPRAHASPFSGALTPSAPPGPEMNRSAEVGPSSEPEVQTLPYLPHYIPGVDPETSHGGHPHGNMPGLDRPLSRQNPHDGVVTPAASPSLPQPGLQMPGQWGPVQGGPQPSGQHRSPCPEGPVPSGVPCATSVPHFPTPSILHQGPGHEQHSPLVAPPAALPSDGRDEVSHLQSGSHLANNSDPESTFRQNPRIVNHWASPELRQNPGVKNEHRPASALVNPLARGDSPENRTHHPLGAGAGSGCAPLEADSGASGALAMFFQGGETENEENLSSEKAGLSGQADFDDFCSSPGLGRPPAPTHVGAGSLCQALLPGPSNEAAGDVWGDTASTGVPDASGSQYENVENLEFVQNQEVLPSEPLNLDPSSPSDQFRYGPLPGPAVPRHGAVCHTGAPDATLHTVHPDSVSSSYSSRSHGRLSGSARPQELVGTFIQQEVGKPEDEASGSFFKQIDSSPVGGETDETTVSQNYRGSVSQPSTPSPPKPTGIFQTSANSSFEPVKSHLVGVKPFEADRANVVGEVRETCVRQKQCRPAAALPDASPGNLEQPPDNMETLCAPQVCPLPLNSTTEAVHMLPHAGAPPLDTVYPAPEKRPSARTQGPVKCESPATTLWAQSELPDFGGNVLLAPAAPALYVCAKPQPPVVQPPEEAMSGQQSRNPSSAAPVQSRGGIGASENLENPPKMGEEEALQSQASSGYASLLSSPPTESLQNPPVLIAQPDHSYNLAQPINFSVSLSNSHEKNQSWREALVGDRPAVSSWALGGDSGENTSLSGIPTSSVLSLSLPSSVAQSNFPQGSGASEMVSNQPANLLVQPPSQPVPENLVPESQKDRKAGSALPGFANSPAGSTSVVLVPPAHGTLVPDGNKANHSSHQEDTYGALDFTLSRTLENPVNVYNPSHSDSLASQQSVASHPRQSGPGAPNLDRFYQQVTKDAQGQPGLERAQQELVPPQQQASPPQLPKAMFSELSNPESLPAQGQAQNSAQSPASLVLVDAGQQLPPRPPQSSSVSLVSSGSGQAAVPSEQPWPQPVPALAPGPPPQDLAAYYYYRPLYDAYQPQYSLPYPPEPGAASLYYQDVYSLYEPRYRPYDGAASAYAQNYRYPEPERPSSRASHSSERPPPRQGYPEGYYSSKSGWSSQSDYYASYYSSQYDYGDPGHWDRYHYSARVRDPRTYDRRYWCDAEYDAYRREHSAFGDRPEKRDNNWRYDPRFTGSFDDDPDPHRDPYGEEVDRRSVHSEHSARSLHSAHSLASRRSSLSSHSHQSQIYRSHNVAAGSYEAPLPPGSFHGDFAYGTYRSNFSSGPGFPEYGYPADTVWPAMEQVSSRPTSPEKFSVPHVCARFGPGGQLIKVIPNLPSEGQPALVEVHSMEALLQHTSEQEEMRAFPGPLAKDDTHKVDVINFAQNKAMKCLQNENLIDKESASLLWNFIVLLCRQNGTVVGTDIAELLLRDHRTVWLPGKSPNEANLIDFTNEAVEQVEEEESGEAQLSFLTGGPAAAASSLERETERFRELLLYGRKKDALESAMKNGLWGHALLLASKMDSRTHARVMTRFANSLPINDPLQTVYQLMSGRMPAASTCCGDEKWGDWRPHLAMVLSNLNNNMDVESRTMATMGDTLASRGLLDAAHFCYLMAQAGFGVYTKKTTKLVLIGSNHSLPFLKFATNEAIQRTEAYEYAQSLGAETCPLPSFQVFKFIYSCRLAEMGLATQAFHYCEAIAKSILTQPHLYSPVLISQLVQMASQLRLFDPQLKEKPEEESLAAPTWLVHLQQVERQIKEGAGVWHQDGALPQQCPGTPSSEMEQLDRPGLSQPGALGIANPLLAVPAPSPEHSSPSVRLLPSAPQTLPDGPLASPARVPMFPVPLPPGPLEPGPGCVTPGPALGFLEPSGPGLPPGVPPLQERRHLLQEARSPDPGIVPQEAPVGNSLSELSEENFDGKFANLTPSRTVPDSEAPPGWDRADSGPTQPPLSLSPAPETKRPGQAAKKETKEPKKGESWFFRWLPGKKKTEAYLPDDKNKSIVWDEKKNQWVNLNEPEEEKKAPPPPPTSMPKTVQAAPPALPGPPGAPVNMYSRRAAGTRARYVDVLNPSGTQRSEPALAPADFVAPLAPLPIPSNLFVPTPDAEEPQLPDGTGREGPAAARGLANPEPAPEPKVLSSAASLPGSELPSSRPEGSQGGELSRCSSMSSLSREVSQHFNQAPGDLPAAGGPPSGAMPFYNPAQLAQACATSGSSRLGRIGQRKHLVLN
inactive: [1] 0.014 | [2] 0.012 | [3] 0.154 | [4] 0.011 | [5] -0.006

RBBP6 (UniProt Q7Z6E9)
inactive: [1] 0.094 | [2] 0.119 | [3] -0.017 | [4] 0.066 | [5] -0.32

SH3PXD2B (UniProt A1X283)
inactive: [1] 0.07 | [2] 0.029 | [3] 0.001 | [4] -0.038 | [5] -0.046

RDH13 (UniProt Q8NBN7)
Sequence of UniProt Q8NBN7 (Q8NBN7 whole entry, looked up): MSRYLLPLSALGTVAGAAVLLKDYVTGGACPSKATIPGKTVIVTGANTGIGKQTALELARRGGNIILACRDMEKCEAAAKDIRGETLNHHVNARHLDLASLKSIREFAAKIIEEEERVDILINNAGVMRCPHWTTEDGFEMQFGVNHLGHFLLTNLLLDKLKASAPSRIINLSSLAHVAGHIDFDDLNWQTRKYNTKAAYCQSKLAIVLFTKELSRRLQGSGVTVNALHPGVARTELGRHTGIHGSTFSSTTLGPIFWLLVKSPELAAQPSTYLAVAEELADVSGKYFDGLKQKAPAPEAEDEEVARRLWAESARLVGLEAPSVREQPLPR
inactive: [1] -0.013 | [2] 0.052 | [3] 0.032 | [4] 0.013 | [5] -0.062

SLC1A3 (UniProt P43003)
inactive: [1] -0.031 | [2] 0.003 | [3] -0.016 | [4] 0.17 | [5] 0.039

SACM1L (UniProt Q9NTJ5)
inactive: [1] 0 | [2] 0.048 | [3] 0.064 | [4] -0.044 | [5] 0.006

RAP2C (UniProt Q9Y3L5)
inactive: [1] 0 | [2] 0.055 | [3] -0.012 | [4] 0.038 | [5] -0.011

RRAS2 isoform 4 (UniProt P62070)
inactive: [1] 0.045 | [2] -0.017 | [3] -0.062 | [4] -0.03 | [5] 0.011

SEPTIN5 (UniProt G3XAH0)
inactive: [1] 0.002 | [2] -0.014 | [3] 0.061 | [4] -0.043 | [5] -0.031

RBM26 isoform 2 (UniProt Q5T8P6)
inactive: [1] -0.068 | [2] 0.016 | [3] 0.144 | [4] -0.011 | [5] 0.012

RPS19 (UniProt P39019)
inactive: [1] 0.108 | [2] -0.158 | [3] -0.197 | [4] 0.107 | [5] -0.002

SLC12A5 (UniProt Q9H2X9)
Sequence of UniProt Q9H2X9 (Q9H2X9 whole entry, looked up): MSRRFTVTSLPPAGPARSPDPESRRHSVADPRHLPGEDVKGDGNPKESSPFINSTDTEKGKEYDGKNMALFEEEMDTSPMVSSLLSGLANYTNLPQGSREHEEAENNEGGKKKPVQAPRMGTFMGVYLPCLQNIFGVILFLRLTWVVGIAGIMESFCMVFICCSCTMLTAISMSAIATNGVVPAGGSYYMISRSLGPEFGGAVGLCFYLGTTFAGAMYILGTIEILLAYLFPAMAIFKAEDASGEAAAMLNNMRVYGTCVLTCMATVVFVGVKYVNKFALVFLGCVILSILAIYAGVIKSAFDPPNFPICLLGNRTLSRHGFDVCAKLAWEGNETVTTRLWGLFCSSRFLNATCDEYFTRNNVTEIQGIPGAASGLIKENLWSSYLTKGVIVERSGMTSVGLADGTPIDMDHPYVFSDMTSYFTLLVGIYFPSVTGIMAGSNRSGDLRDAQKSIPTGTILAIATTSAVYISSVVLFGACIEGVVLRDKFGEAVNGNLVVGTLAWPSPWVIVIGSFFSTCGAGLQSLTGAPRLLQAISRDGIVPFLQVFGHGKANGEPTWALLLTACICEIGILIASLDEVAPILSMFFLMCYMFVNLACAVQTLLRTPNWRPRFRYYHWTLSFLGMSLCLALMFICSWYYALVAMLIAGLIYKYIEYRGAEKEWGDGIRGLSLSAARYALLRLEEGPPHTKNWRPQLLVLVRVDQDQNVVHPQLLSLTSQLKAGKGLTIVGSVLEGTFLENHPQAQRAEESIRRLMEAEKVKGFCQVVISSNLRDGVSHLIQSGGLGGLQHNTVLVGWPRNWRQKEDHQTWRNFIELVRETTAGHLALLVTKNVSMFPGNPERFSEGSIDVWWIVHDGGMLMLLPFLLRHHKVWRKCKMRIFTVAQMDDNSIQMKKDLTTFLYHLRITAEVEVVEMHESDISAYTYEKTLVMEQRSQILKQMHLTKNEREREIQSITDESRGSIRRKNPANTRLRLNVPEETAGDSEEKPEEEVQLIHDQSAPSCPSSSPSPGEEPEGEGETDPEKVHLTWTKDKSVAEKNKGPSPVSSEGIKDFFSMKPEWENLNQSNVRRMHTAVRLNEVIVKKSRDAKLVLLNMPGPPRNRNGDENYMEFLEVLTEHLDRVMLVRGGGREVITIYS
inactive: [1] 0.102 | [2] 0.099 | [3] 0.066 | [4] -0.064 | [5] 0.055

RSPRY1 (UniProt Q96DX4)
inactive: [1] -0.009 | [2] 0.024 | [3] 0.012 | [4] -0.026 | [5] 0.029

SCAF11 (UniProt Q99590)
inactive: [1] -0.104 | [2] -0.098 | [3] 0.021 | [4] 0.064 | [5] 0.016

SEC31A (UniProt O94979)
inactive: [1] -0.067 | [2] 0.034 | [3] 0.09 | [4] -0.03 | [5] -0.006

RPS15 (UniProt P62841)
inactive: [1] 0.126 | [2] -0.113 | [3] -0.02 | [4] 0.122 | [5] 0.106
